Activity calls are given as the source filed them.

Test [1] in a line: binders of probe aFSTL3 on microarray, primary screen, stem cell growth factor project, biochemical, small-molecule microarray, fluorescence 635/667 (AID 1064).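 Further: measures binding of the biotinylated anti-FSTL3 antibody to printed compounds.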 As to conditions: higher = more signal.
Test [2] is described as follows: binders from COS7 lysate, DM2A8 probe, primary screen, torsin A project, cell lysate, small-molecule microarray, fluorescence 635/667 (AID 1065). As to conditions: higher = more signal, COS7 lysate expressing mutant human TOR1A.
Test [3] can be described thus: binders of probe aFGF2 on microarray, primary screen, stem cell growth factor project, biochemical, small-molecule microarray, fluorescence 635/667 (AID 1067).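 Further: measures binding of biotinylated aFGF2 protein to printed compounds on slides; z-score merges feature fluorescence and signal-to-noise across triplicate slides.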 As to conditions: higher = more signal.
The nature of test [4]: binders of probe aFGF10 on microarray, primary screen, stem cell growth factor project, biochemical, small-molecule microarray, fluorescence 635/667 (AID 1071).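 Further: score merges 667 nm spot intensity and signal to noise from triplicate slides.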 As to conditions: higher = more signal.
In test [5] the target is Neurogenic locus notch homolog protein 2 (Homo sapiens) (UniProt Q04721). In words: Notch2 binders on small-molecule microarrays, primary screen, biochemical, small-molecule microarray, 635 nm fluorescence, stem cell growth factors (AID 1073). As to conditions: Notch2 binding, higher = more signal.
Chain of Neurogenic locus notch homolog protein 2 (Homo sapiens) (Q04721 whole entry, looked up, canonical isoform): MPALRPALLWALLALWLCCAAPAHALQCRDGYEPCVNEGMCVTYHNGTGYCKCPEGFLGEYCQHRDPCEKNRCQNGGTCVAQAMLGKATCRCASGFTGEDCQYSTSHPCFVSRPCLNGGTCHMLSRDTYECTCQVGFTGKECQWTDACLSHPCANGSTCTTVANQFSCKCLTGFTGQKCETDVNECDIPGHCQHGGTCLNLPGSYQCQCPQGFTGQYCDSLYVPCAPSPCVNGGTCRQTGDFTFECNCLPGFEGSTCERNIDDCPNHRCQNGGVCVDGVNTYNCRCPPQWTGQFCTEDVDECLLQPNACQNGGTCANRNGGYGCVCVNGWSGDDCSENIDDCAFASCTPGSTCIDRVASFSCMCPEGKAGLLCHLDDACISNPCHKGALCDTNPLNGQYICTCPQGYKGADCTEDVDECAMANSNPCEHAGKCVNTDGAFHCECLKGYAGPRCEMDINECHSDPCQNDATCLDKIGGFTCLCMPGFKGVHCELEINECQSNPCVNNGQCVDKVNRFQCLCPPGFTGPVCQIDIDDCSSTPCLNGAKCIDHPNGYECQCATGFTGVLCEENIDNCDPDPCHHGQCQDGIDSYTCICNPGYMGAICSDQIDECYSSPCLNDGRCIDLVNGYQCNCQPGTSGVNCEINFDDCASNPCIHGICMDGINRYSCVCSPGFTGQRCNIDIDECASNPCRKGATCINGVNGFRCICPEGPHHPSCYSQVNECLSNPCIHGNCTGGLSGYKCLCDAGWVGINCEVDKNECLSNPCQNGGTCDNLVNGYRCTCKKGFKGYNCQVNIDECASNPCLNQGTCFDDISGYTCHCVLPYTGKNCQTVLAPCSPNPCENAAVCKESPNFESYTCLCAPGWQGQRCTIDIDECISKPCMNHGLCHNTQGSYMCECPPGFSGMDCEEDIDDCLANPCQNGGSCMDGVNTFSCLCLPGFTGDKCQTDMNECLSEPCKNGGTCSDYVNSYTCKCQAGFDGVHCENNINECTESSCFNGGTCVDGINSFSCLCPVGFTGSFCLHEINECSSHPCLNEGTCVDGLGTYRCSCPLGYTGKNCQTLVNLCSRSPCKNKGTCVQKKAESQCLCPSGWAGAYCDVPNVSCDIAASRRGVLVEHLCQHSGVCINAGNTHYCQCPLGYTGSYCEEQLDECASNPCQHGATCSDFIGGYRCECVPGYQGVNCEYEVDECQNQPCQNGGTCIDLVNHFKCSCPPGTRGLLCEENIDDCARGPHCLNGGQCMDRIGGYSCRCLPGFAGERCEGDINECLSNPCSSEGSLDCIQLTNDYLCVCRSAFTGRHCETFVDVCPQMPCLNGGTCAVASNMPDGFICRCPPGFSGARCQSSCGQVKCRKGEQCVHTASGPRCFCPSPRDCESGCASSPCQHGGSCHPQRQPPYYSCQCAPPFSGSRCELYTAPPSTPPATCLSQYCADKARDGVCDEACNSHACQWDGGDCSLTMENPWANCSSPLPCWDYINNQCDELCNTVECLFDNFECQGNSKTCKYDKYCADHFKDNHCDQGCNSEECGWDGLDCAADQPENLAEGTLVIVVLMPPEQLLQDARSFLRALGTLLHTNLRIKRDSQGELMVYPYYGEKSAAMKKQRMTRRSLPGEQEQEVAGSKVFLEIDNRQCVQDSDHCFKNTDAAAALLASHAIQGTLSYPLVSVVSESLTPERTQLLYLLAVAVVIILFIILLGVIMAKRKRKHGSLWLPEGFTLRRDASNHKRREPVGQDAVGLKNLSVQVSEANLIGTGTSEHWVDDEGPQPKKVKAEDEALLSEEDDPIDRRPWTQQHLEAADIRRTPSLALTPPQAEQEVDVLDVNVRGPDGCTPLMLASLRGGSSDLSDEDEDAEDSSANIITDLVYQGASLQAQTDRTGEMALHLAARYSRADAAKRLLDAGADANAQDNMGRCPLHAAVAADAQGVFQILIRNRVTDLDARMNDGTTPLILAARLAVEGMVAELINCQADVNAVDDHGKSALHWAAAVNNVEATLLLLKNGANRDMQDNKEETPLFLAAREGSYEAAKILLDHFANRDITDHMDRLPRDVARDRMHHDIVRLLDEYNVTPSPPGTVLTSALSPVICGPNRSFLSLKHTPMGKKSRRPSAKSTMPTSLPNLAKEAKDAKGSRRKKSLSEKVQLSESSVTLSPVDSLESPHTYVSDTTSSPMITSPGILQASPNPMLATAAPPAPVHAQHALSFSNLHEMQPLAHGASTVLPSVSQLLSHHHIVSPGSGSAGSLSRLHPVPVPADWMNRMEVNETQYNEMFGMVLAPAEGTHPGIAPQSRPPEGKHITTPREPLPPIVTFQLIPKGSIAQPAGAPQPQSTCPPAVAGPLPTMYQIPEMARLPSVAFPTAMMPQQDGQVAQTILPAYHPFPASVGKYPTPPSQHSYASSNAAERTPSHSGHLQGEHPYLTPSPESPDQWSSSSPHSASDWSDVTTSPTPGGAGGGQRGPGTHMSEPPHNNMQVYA
In test [6] the target is Pro-neuregulin-1, membrane-bound isoform (Homo sapiens) (UniProt Q02297). The test is described as follows: NRG1 binders on small-molecule microarrays, primary screen, psychiatric disease protein project, biochemical, small-molecule microarray, fluorescence 635/667 (AID 1075).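 Further: score combines 667 nm spot fluorescence with signal to noise.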 As to conditions: NRG1 binding, 635 nm fluorescence, higher = more signal.
Chain of Pro-neuregulin-1, membrane-bound isoform (Homo sapiens) (Q02297 whole entry, looked up, the tested form may be a part, canonical isoform): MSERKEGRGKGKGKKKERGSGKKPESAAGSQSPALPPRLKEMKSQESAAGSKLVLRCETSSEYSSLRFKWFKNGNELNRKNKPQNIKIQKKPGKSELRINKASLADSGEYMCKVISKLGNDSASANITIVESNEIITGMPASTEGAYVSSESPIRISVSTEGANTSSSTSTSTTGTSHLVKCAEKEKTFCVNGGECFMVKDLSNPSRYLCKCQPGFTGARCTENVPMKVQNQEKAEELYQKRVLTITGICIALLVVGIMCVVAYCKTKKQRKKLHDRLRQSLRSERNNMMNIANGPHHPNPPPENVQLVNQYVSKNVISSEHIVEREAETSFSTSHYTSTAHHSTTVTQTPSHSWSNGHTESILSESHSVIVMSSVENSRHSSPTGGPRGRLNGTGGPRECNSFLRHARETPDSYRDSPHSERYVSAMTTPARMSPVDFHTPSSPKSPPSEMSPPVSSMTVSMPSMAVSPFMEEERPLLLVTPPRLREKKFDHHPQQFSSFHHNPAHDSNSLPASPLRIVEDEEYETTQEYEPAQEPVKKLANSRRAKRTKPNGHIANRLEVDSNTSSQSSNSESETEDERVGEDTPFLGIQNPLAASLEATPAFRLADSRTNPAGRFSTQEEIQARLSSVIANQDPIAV
Test [7] relates to Neuregulin-1 EGF-like domain. In words: binders of neuregulin-1 EGF-like domain, primary screen, biochemical, small-molecule microarray, 635 nm fluorescence (AID 1081).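 Further: binding of the protein to compounds printed on small-molecule microarray slides.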 As to conditions: small-molecule microarray binding, higher = more signal.
The nature of test [8]: FRG1 promoter luciferase signal modulators, primary screen, FRG1 inhibition for FSHD, cell-based, C2C12 myotubes, firefly/Renilla luciferase, luminescence (AID 1084). As to conditions: higher = more signal, called active from +8 up or from −8 down.
Test [9] in a line: binders of probe aFST on microarray, primary screen, stem cell growth factor project, biochemical, small-molecule microarray, fluorescence 635/667 (AID 1086).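 Further: score merges 667 nm fluorescence with signal-to-noise of each printed compound spot.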 As to conditions: higher = more signal.
The nature of test [10]: binders of probe aHhip on microarray, primary screen, stem cell growth factor project, biochemical, small-molecule microarray, fluorescence 635/667 (AID 1087).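 Further: score merges spot fluorescence at 667nm with spot signal to noise ratio.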 As to conditions: higher = more signal.

For `COCCOC(=O)N1C(=O)[C@@]2(c3cc(C#CC4(O)CCCCCC4)ccc31)[C@H](C(=O)N1CCc3cc(OC)c(OC)cc3C1)[C@H]1C(=O)O[C@H](c3ccccc3)[C@H](c3ccccc3)N1[C@@H]2c1ccc(O)cc1`, the composite z-score in test [1] was -0.277; in test [2], 2.26; in test [3], -0.01; in test [4], 0.68; in [5], 1.51; in test [6], 0.156. Further, the figures for the composite z-score in [7], in test [9] and in [10] were 1.16, 0.101 and -0.0618, respectively. For the same molecule, the z-score in test [8] is -0.877 (inactive).
Take `COCCOC(=O)N1C(=O)[C@@]2(c3cc(C#CC4(O)CCCCCC4)ccc31)[C@H](C(=O)NC[C@H](O)c1ccccc1)[C@H]1C(=O)O[C@H](c3ccccc3)[C@H](c3ccccc3)N1[C@@H]2c1ccc(O)cc1`: the composite z-score is -0.0443 in test [1]; 0.224 in test [2]; -0.0193 in test [3]; 1 in [4]; 0.496 in [5]; 0.802 in test [6]. Also, the composite z-score in [7] is 1.28; in [9], 0.153; in test [10], 0.176. Also, the z-score in test [8] was -0.0865 (inactive).
As to `C=CCN1C(=O)[C@]2(O[C@H](CCn3cc([C@H](O)c4ccccc4)nn3)[C@@H]([Si](C)(C)c3ccc(OC)cc3)[C@@H]2C)c2cc(N3C(=O)c4cccc5cccc3c45)ccc21`, the composite z-score in test [1] was -0.144; in test [2], -0.111; in test [3], -0.085; in [4], 0.73; in test [5], -0.0893; in test [6], 1.07. For the same molecule, the composite z-score in [7] was 0.76; in test [9], -0.516; in test [10], -0.256. Moreover, the z-score in [8] was -1.84 (inactive).
Regarding `C=CCNC(=O)[C@@H]1[C@H]2C(=O)O[C@H](c3ccccc3)[C@H](c3ccccc3)N2[C@H](c2ccccc2OCCO)[C@@]12C(=O)N(C(=O)OCCOC)c1ccc(C#CCCO)cc12`, the composite z-score in [1] is -0.0812; in [2], 0.693; in test [3] it was 0.0645; in test [4], 1.05; in test [5], 0.742; in test [6], 1.2. The composite z-score was 1.21 in [7], -0.66 in [9] and 0.277 in test [10]. Further, in [8], the z-score was 0.0106 (inactive).
Regarding `CC(C)C[C@@H]1NC(=O)[C@@H]2C[C@H](C(=O)O)[C@H](c3ccc(O)cc3)N2C1=O`, the composite z-score in test [1] was -0.451; in [2], 1.9; in test [3], -0.121; in test [4] it was 0.338; in test [5], 0.529; in [6], 0.833. Further, the composite z-score in test [7] worked out at 1.23; in test [9], 0.186; in [10], 0.0373. Moreover, the z-score in test [8] was -0.93 (inactive).
With `COc1ccc(NC(=O)O[C@H]2[C@H](OC(=O)Nc3ccc4c(c3)OCO4)[C@H](OC(=O)Nc3ccc4c(c3)OCO4)[C@@H](OC)O[C@@H]2CO)cc1`, the composite z-score in test [1] is 0.198; in [2], 0.347; in test [3], 0.0519; in test [4] it was 0.739; in test [5] it was 0.302; in test [6], 0.978. Also, the composite z-score is 0.905 in test [7], 0.327 in [9] and 0.142 in [10]. In test [8], the z-score is 3.53 (inactive).
For the molecule `CN1C(=O)[C@]2(CCS(=O)(=O)c3ccccc3)N=C(c3ccc(OCCCO)cc3)O[C@@H]2c2ccccc21`, the composite z-score in test [1] is 0.511; in [2], 0.485; in [3], -0.0984; in test [4], 0.255; in test [5], 0.768; in test [6] it was 1.75. Moreover, the composite z-score was 1.41 in test [7], 0.135 in test [9] and 0.238 in test [10]. Also, the z-score in test [8] is -0.34 (inactive).
As for `COCCOC(=O)N1C(=O)[C@@]2(c3ccccc31)[C@H](c1ccc(OCCO)cc1)N1[C@H](c3ccccc3)[C@H](c3ccccc3)OC(=O)[C@H]1[C@@H]2C(=O)N1CCN(c2ncccn2)CC1`, the composite z-score in [1] is -0.185; in [2], 0.751; in [3], 0.0323; in test [4], 0.559; in test [5], 1.47; in [6], 1.33. In addition, the figures for the composite z-score in test [7], in [9] and in test [10] were 1.24, 0.742 and 0.107, respectively. The z-score in test [8] is -0.132 (inactive).
Turning to `CCOC(=O)C[C@H]1[C@H](OC(=O)c2cc3ccccc3oc2=O)[C@@H](NC(=O)C2CCCCC2)c2cc(OCCCO)ccc2N1C(=O)Cc1ccc(OC)cc1`, the composite z-score in test [1] is -0.0716; in [2], 0.714; in test [3], 0.0066; in test [4], 0.65; in test [5], 0.54; in test [6], 0.052. In addition, the composite z-score was 0.72 in test [7], 0.352 in test [9] and -0.201 in test [10]. Further, the z-score in test [8] is 0.198 (inactive).
In the case of `CCCCC=C[C@@H](NC(=O)c1ccc(C(F)(F)F)cc1)c1ccccc1`, the composite z-score in test [1] was 0.385; in test [2], 0.0374; in test [3], -0.0583; in test [4], -0.0239; in test [5], -0.955; in test [6], 0.297. In addition, the values for the composite z-score in test [7], in [9] and in test [10] were -0.444, -0.392 and 0.449, respectively. Moreover, the z-score in test [8] was 1.02 (inactive).
For `NC(=O)[C@@]1(CCS(=O)(=O)c2ccccc2)COC(c2ccc(OCCCO)cc2)=N1`, the composite z-score in [1] amounted to 0.615; in [2], 0.0735; in test [3], 0.0777; in [4] it was 0.0833; in [5], 0.963; in [6] it was 1.78. Besides, the composite z-score in [7] was 0.832; in [9] it was 0.194; in test [10] it was -0.112. Further, in test [8], the z-score is -0.429 (inactive).
For the molecule `NCCCC[C@@H]1NC(=O)[C@H]2C[C@@H](C(=O)NCc3ccc(F)cc3)[C@@H](c3cccc(OCCO)c3)N2C1=O`, the composite z-score in test [1] was -0.261; in [2] it was 0.357; in [3], -0.0262; in test [4], 0.527; in test [5] it was 0.772; in test [6] it was 1.09. Also, the composite z-score is 1.33 in test [7], 0.182 in [9] and -0.0994 in test [10]. Also, the z-score in test [8] is -0.0673 (inactive).

These data come from PubChem BioAssay.
